According to PubChem BioAssay AID2685 (National Center for Advancing Translational Sciences (NCATS), 2010):
In all, about 320,000 compounds went through this assay and about 2,100 (0.66%) were called active. Inconclusive results (about 53%) are left out. The call rests on the fitted dose curve; in most records, active means well fitted inhibition curve with a large enough effect in the signal ratio, with a control signal flat (not every such curve was filed as active); inconclusive means small, poorly fitted or top-dose-only effect, or effect the other way, or a change in a side signal; inactive means flat fitted curve, though single readings scatter; the % refers to the signal ratio. What follows is part of a selection rich in actives, with near analogues and random picks from the rest.

test: qHTS Assay for Lipid Storage Modulators in Drosophila S3 Cells; settings: BODIPY lipid droplet fluorescence, 18-24 h, cells fed with added oleic acid; cell number change: measured here: cell count max response; series mostly up to 46.1 µM; lipid storage change, negative = inhibition: at the top concentration;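 on cell number change: cells counted by Cell Tracker Red CMTPX staining in the red channel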; on lipid storage change, negative = inhibition: on the % scale 0 is the no-effect control and ±100 the full control effect
Procedure, shortened: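 Laser-scanning cytometry quantifies lipid droplet accumulation (500–530 nm total intensity; droplet/cell object ratio) in oleic acid-fed (400 uM added) Drosophila S3 cells treated with a concentration series. 20 uM Triacsin C defined 100% inhibition.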
Potency means the concentration at half of the fitted maximal effect.

SMILES	lipid storage change, negative = inhibition	cell number change [%]	outcome	Potency
CC(C)(C)OC(=O)N1CCC[C@H]1c1nnc(SCc2ccccc2)o1	7.68% (inactive)	10.4		
CCNCc1cc(Br)c(OCC(=O)Nc2ccccc2)c(OC)c1	7.44% (inactive)	1.4		
COc1ccc(C(=O)N/N=C(\C)CC(=O)Nc2cccc(C(F)(F)F)c2)cc1	-0.39% (inactive)	-2.05		
Cc1ccc(-n2c(N)cc(=O)nc2SCC(=O)NC2CCCCC2)cc1C	4.5% (inactive)	-3.12		
O=[N+]([O-])c1cnc2ccccc2c1	2.15% (inactive)	16.2		
CC(C)(C)OC(=O)NC(Cc1ccccc1)C(=O)NCCCC(=O)O (centres undefined)		-14.4	inactive	
CC(CN1CCCC(C(N)=O)C1)c1ccccc1 (centres undefined)	-19.6% (inactive)	-8.59		
Cc1ccc(S(=O)(=O)N2CCc3c2cc([N+](=O)[O-])cc3[N+](=O)[O-])cc1	9.86% (inactive)	25.6		
CC1=Nc2ccccc2N=C(NC(=O)CSC(=S)N2CCCCC2)C1c1ccccc1 (centres undefined)	4.9% (inactive)	11.1		
Cc1c(C(=O)N(C)Cc2ccccc2)oc2ccc(S(=O)(=O)N3CCCC3)cc12	20.7% (inactive)	-25.2		
CCOC(=O)c1c(S(=O)(=O)NCC(=O)Nc2ccc(OC)cc2)c(C)n(C)c1C	23.4% (inactive)			
O=C(O)c1nn(CC(=O)N2CCN(c3ncc(C(F)(F)F)cc3Cl)CC2)c(=O)c2ccccc12		-1.8		0.82 µM (active)
CC(OC(=O)CCCc1nc2ccccc2s1)C(N)=O (centres undefined)		18.5		23.1 µM (active)
Cc1ccc(OCCOCCn2ccnc2)c(Br)c1		-17	inactive	
Cc1ccc(C(=O)N2CCC(Cc3ccccc3)CC2)cc1[N+](=O)[O-]	14.3% (inactive)	4.11		
CCOC(=O)c1c(-c2ccc(C)cc2)csc1NC(=O)/C(C#N)=C/c1ccc(O)c(OC)c1		-27.7		23.1 µM (active)
O=C(COc1ccccc1[N+](=O)[O-])N/N=C/C=C/c1ccco1	-22.2% (inactive)	-6.08		
CCCNC(=O)Nc1cccc(NC(C)=O)c1	-8.89% (inactive)	-9.94		
CC(=O)c1cccc(NC(=O)Nc2ccc(C(=O)N3CCCC3)cc2)c1	-1.01% (inactive)	14.3		
COc1ccc(CCN2C(=O)/C(=C\c3ccco3)SC2=S)cc1OC	-6.07% (inactive)	-20.3		
COc1ccnc(Oc2cc(Cl)cc(Cl)c2)c1C#N	10.2% (inactive)	16.7		
O=C(N/C(=C\c1ccccc1)C(=O)N1CCOCC1)c1ccco1		1.67	inactive	

SMILES	lipid storage change, negative = inhibition	cell number change [%]	outcome	Potency
O=C(O)C(C(O)c1ccc([N+](=O)[O-])cc1)[n+]1ccccc1 (centres undefined)		27.3	inactive	
CCc1cc(C(=O)Nc2nc(-c3ccccn3)cs2)sc1C		3.52		5.17 µM (active)
NC(=O)c1c(NC(=O)c2ccc(F)cc2)sc2c1CCC2		5.61		4.61 µM (active)
COc1ccc(CNC(=O)CN(C)S(=O)(=O)c2ccc(Cl)cc2)cc1	-32.9% (inactive)	-9.55		
Cc1ccc(-n2c(O)c(/C=N/n3cnnc3)c3ccccc3c2=O)cc1	5.77% (inactive)	9.27		
Cc1cccc(Nc2nc(N)c([N+](=O)[O-])c(NCCO)n2)c1	0.152% (inactive)	-0.837		
N#Cc1cc(N2CCCCC2)c([N+](=O)[O-])cc1C#N	-18% (inactive)	-3.02		
CS(=O)(=O)c1ccc(C(=O)Nc2ccc(N3CCOCC3)cc2)c(Cl)c1	-24.8% (inactive)			
CCC(C)C(NC(=O)OCc1ccccc1)C(=O)NC(Cc1ccc(O)cc1)C(=O)OC (centres undefined)	4.97% (inactive)	15.2		
COc1ccc(C(=S)N2CCOCC2)cc1OC(=O)c1ccccc1Cl		11.8	inactive	
NC(=NC(=O)c1ccc(OCC(F)(F)F)nc1)c1ccc(Cl)cc1	-1.51% (inactive)	-16.5		
Cc1nc2ccccc2nc(C)c1=NO	8.33% (inactive)	8.5		
CCOC(=O)C1CCN(CC(O)COCc2ccccc2)CC1 (centres undefined)	10.2% (inactive)	4.71		
COc1ccc(-n2c(=S)[nH]c3cc(C(=O)Nc4ccc(F)cc4)ccc3c2=O)c(OC)c1		32.1		16.4 µM (active)
COc1ccc(C(=O)Nc2ccc(NC(=O)c3cccs3)cn2)cc1		12.4		10.3 µM (active)
Cc1ccc(C(=O)N/N=C/c2ccc(-c3cccc(Cl)c3)o2)cn1		8.19	inactive	
COc1ccc2[nH]c(=O)c(CNc3ccc(C)cc3C)cc2c1	7.28% (inactive)	-6.94		
Cc1ccc(NC(=O)Cc2nn(C)c(=O)c3ccccc23)cc1F	-0.0108% (inactive)			
Cc1ccc(NC(=O)CSc2nnc(CNC(=O)c3ccco3)n2C)cc1	18% (inactive)			
CCCCNCCCOc1ccc(C)cc1Br	-0.0338% (inactive)	10		
Brc1ccccc1OCCNCc1ccccc1	7.29% (inactive)	17.2		
COc1ccc(C(CCN(Cc2ccc(OC)c(OC)c2)C(C)=O)c2ccccc2)cc1 (centres undefined)	-11.8% (inactive)	-3.52		

SMILES	lipid storage change, negative = inhibition	cell number change [%]	outcome	Potency
COC(=O)C(C)Sc1n[nH]c(=S)s1 (centres undefined)		12.5		18.4 µM (active)
O=C(O)CSC1c2ccccc2C(=O)N1Cc1ccccc1 (centres undefined)	11% (inactive)	-11.8		
COc1ccccc1-c1nn(-c2ccccc2)cc1C(=O)N1CCc2ccccc2C1		-17.2		2.06 µM (active)
COCCn1c(SCC(=O)NCCc2ccc(OC)c(OC)c2)nc2c([nH]c3ccccc32)c1=O	5.55% (inactive)	5.96		
COCCCn1c(SCC(=O)Nc2ccc(C)cc2)nc2ccccc2c1=O	-20% (inactive)	-12.3		
CN(C(=O)COC(=O)CCc1nc2ccccc2c(=O)[nH]1)C1CCS(=O)(=O)C1 (centres undefined)	-17.9% (inactive)	-1.94		
Cc1nnc(NC(=O)CSc2nc3ccccc3o2)s1		-14	inactive	
COCCNCC(=O)C12CC3CC(CC(C3)C1)C2		-15		16.4 µM (active)
Cc1ccc(NC(=O)CSc2nnc(N)s2)cc1S(=O)(=O)N1CCCCC1	-6.49% (inactive)	-23.8		
COc1ccc(CC(=O)Nc2cccc(S(=O)(=O)N3CCCCCC3)c2)cc1OC		-6.09		20.6 µM (active)
O=C(Nc1cccc(NC(=O)c2ccccc2[N+](=O)[O-])n1)c1ccccc1[N+](=O)[O-]	-1.54% (inactive)	-14.1		
COc1cccc(NC(=O)C(=O)NCCC2CCCCN2S(=O)(=O)c2cccs2)c1 (centres undefined)	-10.7% [at 0.0737 µM] (inactive)			
COC(=O)c1sc(N)c(C(=O)OC)c1COC(=O)C12CC3CC(CC(O)(C3)C1)C2		-15.1	inactive	
COc1ccc(CCNC(=O)C2CC3Cn4c(nc5ccccc54)C3N2C)cc1 (centres undefined)	6.16% (inactive)	-10.7		
Cn1nc(C(=O)NNC(=O)C(CCC(N)=O)NS(=O)(=O)c2ccc(Cl)cc2)c2ccccc2c1=O (centres undefined)	6.87% (inactive)	15.9		
CCCCCN(C(=O)CCC(=O)OC(C)C(=O)NCc1ccccc1)c1c(N)n(CCCC)c(=O)[nH]c1=O (centres undefined)	4.2% [at 0.0737 µM] (inactive)	-30.3		
C=CCNC(=S)/N=c1/ccccn1C	-4.8% (inactive)	-1.1		
Cn1c(C(=O)N2CCN(c3ccc(Cl)cc3)CC2)cc2c(=O)[nH]c3ccccc3c21	-2.56% (inactive)	18.3		
COCc1c(C(=O)N/N=C/c2c[nH]c3ccccc23)nnn1-c1nonc1N		-1.35		0.164 µM (active)
Cc1cc(=O)n2nc(N3CCC(C(=O)NCCc4ccccc4)CC3)sc2n1	16.9% (inactive)	7.93		
CCOC(=O)C1CCCN(C(=O)c2ccc3nc(-c4cccc(OC)c4)oc3c2)C1 (centres undefined)	-19.1% (inactive)	6.9		
CCOC(=O)N1CCC(NCCNC(=O)c2ccco2)CC1	-7.46% (inactive)	-0.499		

SMILES	lipid storage change, negative = inhibition	cell number change [%]	outcome	Potency
N=c1c(C(=O)NCc2ccco2)cc2c(=O)n3ccccc3nc2n1C1CCCC1		10.3		0.651 µM (active)
CCOc1ccccc1N1C(=O)c2ccc(S(=O)(=O)c3ccc(C(=O)O)cc3)cc2C1=O	25.3% (inactive)	24.2		
Cc1cc[n+](-c2nc3ccccc3nc2[N-]S(=O)(=O)c2cccs2)cc1C		-0.563	inactive	
COc1cc(NC(=O)c2ccccc2)c(OC)cc1NC(C)=O		-0.51	inactive	
O=C(NCCCN1CCOCC1)C1(c2ccccc2)CCOCC1		2.27		3.66 µM (active)
CCOC(=O)Cn1c(=N)n(CCOc2ccc(Br)cc2)c2ccccc21	-6.39% (inactive)	-7.97		
COc1ccc(NS(=O)(=O)c2ccc3c(c2)oc(=O)n3C)cc1Cl	4.42% (inactive)	10.6		
CC1CCN(c2ccc(NC(=O)c3ccc([N+](=O)[O-])o3)cc2)CC1		0.613		16.4 µM (active)
Cc1nn(CC(=O)OCC(=O)Nc2c(C(C)C)cccc2C(C)C)c(C)c1[N+](=O)[O-]	-9.28% (inactive)	13.1		
Cc1ccc(S(=O)(=O)NC2=NCCCCC2)cc1	7.54% (inactive)	-2.65		
CC(C)CC(=O)Nc1ccc(N2CCOCC2)cc1	-2.97% (inactive)	-6.68		
Cc1ccc(N2CCN(S(=O)(=O)c3cccs3)CC2C)cc1 (centres undefined)		-24.3		3.66 µM (active)
CCOc1ccc(NC(=O)Nc2ccc(NC(C)=O)cc2)cc1	3.13% (inactive)	11		
Cc1cc(C)n(CC(=O)NC2CCCc3c2cnn3-c2ccccc2F)n1 (centres undefined)	1.73% (inactive)	-1.7		
CCOc1ccc(NC(=O)c2ccco2)cc1S(=O)(=O)N1CCCC1	19.1% (inactive)	3.85		
CCOC(=O)c1cc(C)n(-n2cnnc2)c1C		1.94		10.3 µM (active)
COc1ccc(NC(=O)CCN2CCCCCC2)cc1	-1.99% (inactive)	-0.671		
CC(NC(=O)C1CCCCC1)c1ccc2c(c1)OCCO2 (centres undefined)			inactive	
O=C(NCc1cccc(C(F)(F)F)c1)C1CCCN(c2ncccn2)C1 (centres undefined)		23.6	inactive	
